Compounds with a hit are over-represented: about 4% of the library has one in this group of screens.
D1 antag – blocks dopamine activation of the human D1 receptor | HEK293 TREx D1 cells, calcium flux, dopamine EC80; stronger effect = lower value | activity change, negative = inhibition, % at 10 µM | actives 3.2% (n = 360,000); in the data active = activity change below about -30%
Target sequence (P21728 whole entry, looked up): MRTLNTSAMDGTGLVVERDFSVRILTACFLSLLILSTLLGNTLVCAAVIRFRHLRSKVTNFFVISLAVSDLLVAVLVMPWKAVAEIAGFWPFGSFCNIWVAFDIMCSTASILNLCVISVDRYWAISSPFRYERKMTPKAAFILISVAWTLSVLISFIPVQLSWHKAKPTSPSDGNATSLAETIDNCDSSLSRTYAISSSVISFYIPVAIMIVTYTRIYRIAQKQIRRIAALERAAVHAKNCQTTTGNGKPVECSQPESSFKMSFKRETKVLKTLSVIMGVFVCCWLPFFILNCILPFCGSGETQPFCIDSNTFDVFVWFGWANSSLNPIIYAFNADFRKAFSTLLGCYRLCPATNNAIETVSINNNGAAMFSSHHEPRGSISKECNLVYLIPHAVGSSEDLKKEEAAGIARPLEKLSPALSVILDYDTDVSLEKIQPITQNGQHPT
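Calcium flux readout: force-coupled, inducible Hek293 Trex D1 line, cells induced overnight at 30 C with tetracycline, dye-loaded 30–90 min at RT. Antagonism scored against EC80 dopamine challenge given 180 s after compound.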
D1 ag – activates the human D1 dopamine receptor. AID 504660. activation, % at 2 µM. actives 1% (n = 360,000). P21728. HEK293 T-REx D1 cells, calcium flux, agonist mode
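Inducible HEK293 T-REx D1 cells, force-coupled to calcium signalling, were plated at 4000 cells/well with tetracycline and held overnight at 30 C. After no-wash calcium dye loading, compound-evoked calcium rise over 180 s flagged agonists.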
D1 PAM – potentiators of human D1 dopamine receptor | HEK293 TREx D1 cells, calcium flux, dopamine EC20 potentiation | potentiation, % at 10 µM | actives 0.036% (n = 360,000); in the data active = potentiation above about 30%
TRHR enhancer – allosterically enhances the human TRH receptor; P34981; TRHR cells, fluo-8 calcium fluorescence, EC20 TRH enhancement; enhancement, % at 2 µM; actives 0.66% (n = 360,000); in the data active = enhancement above about 30%
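Enhancer read-out: after compound pinning and an initial kinetic agonist-mode read, an EC20 of TRH (10 nM final) was injected and fluo-8 calcium signal (Ex 480/Em 530) followed at 1 s/cycle for 100 cycles in TRHR-expressing cells.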
TRHR ag – activates the human TRH receptor; P34981; TRHR cells, calcium flux fluo-8, FDSS agonist mode; activation, % at 2 µM; actives 0.18% (n = 360,000); AID 493084
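Agonist-mode FDSS calcium read (Ex 480/Em 530, 1 s cycles) in 1536-well TRHR cells with fluo-8 dye, after 10-cycle baseline and 23 nL compound addition; TRH at EC20 (10 nM final) added afterwards for the enhancer phase.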
GRP78 ERSR act – inducers of ER stress response in human glioma cells. U87-MG GRP78 promoter luciferase reporter, 16 h. Potency, µM, usual class: activators. actives 0.02% (n = 420,000). AID 602332; active = well fitted activation curve with a large enough effect; inconclusive = small, poorly fitted or top-dose-only effect; inactive = no such curve, though single readings can be large or run the other way; also: series mostly up to about 76 µM; nearly all actives have a fitted effect of over 35% in size
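Stably transfected U87-MG glioma cells carrying a GRP78-based luciferase sensor; 16 h compound incubation. Luminescence end-point read 10 min after Bright-Glo addition at room temperature.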
Of the large screens only hits and unclear results are named; the others gave an inactive call; ! = a repeat was not active. Rule as the data show it, unless noted: active = activation above about 30%; inactive = the rest.

CC(C)=NN1C(c2nonc2N)=NOC1(C)C	none
O=C(c1cc2cc(C(F)(F)F)ccc2s1)N1CCOCC1	none
COc1ccc(S(=O)(=O)N(CC(=O)NCCSc2ccc(C)cc2)c2ccc(C)cc2)cc1	D1 ag 56
Cc1cc(C)c2c(c1)-c1c(ssc1=S)C(C)(C)N2C(=O)CSc1nncn1C	D1 ag 39
O=c1oc(-c2ccco2)nc2c1cnn2-c1ccccc1	none
CN(/C=C/C(=C/C=[N+](C)c1ccccc1)OCCCS(=O)(=O)[O-])c1ccccc1	none
Cc1nc2ccccn2c1C(=O)N/N=C/c1ccccc1	none
CN1CCN(C(=O)CCN2C(=O)/C(=C\c3ccccc3F)SC2=S)CC1	D1 ag 96
CCOC(=O)C(Cc1ccccc1)NC(=O)CCc1nnc2ccc(N3CCCC3)nn12 (configuration not stated)	none
CCOC(=O)c1c(CSc2ccccc2)n(C)c2cc(Br)c(OCC(O)CNC(CO)(CO)CO)cc12 (configuration not stated)	D1 antag -47
O=C1S/C(=C/c2ccccc2)C(=O)N1CC(O)Cn1c2ccccc2c2ccccc21 (configuration not stated)	none
C=CCNC(=O)CSc1cc([N+](=O)[O-])cc(S(=O)(=O)Cc2ccccc2)c1	none
Cc1nn(C)c(Cl)c1NC(=O)OCc1ccc(Cl)cc1Cl	D1 antag -37
COc1ccc(-c2csc(NC(=O)c3ccccc3NS(=O)(=O)c3ccc(F)c(F)c3)n2)cc1	D1 antag -49.2
CCCc1cnc(NCCNCC(O)COc2ccc(Cl)c(Cl)c2)nc1 (configuration not stated)	none
COc1cc(CN2CCC(C(=O)N3CCN(c4ccccc4F)CC3)CC2)cc(OC)c1O	none
CCOC(=O)C1CCCN(C(=O)N2CCOCC2)C1 (configuration not stated)	none
COCCCN=C1NN=C(c2cc(C)n(-c3ccccc3F)c2C)CS1	D1 antag -32, D1 ag 33
Cc1noc(C)c1CSc1nc2ccccc2[nH]1	none
Cc1ccc(C)c(S(=O)(=O)Nc2nc3ccc(S(N)(=O)=O)cc3s2)c1	TRHR enhancer 40.7
Cc1ccc2c(c1)c1c(c(=O)n(-c3ccccc3C)c(=O)n1CC(=O)N1CCCC1)n2C	none
Cn1cnc(C(=O)N2CCN(c3ccccc3)CC2)c1C(=O)N1CCN(c2ccccc2)CC1	D1 antag -39
COc1cc(C2NC(=O)NC(C)=C2C(=O)OC2CCCCC2)cc(Br)c1O (configuration not stated)	none
Cc1cc(C)cc(CC2CC(=O)N(c3nc(C)cc(C)n3)C2=O)c1 (configuration not stated)	none
Cn1c(NC(=O)c2cc(Cl)ccc2Cl)cc(=O)n(C)c1=O	none
COc1cc2cc(CNc3ccccc3)c(=O)n(CC(=O)Nc3ccc(C)c(Cl)c3)c2cc1OC	D1 ag 30
C/C(=N\NC(=O)c1nnn(-c2nonc2N)c1-c1cccs1)c1ccc(O)cc1	none
O=C(c1cccc([N+](=O)[O-])c1)N1CCN(Cc2ccc3c(c2)OCO3)CC1	D1 antag -30
COc1cc2c(cc1OC)C(COc1ccccc1OC)N(C(=O)C(C)(C)C)CC2 (configuration not stated)	none
O=C(O)COc1ccc(-c2nnn(CC(=O)O)n2)cc1	D1 antag -36
COc1ccc(OC)c(-c2csc(NC(=O)COC(=O)C3(C)CC3(Cl)Cl)n2)c1 (configuration not stated)	D1 antag -48
COc1ccc(N2C(=O)C(CC(=O)Nc3ccccc3)N(CCc3ccc(OC)c(OC)c3)C2=O)cc1 (configuration not stated)	none
O=C(Nc1cccc(F)c1)Nc1ccccn1	D1 antag -37
CN1C(C(=O)Nc2ccccn2)=C(O)c2ccccc2S1(=O)=O	none
CN(C)c1ccc(C2C=C(c3ccccc3)Nc3nnnn32)cc1 (configuration not stated)	D1 ag 31
Cc1cc(NCc2ccco2)nc2cc(O)ccc12	none
CC(=O)Nc1sc2c(c1C(c1cccc(Cl)c1)N1CCN(CCO)CC1)CCCC2 (configuration not stated)	D1 antag -30
C=CCn1c(N2CCN(c3ccc(OC)cc3)CC2)nc2c1c(=O)n(C)c(=O)n2C	D1 antag -38
CCCC1CCC(C(=O)Nn2cnc3ccccc3c2=O)CC1 (configuration not stated)	none
COc1ccc(N(CC(=O)N/N=C/c2ccc(-c3ccc([N+](=O)[O-])cc3)o2)S(=O)(=O)c2ccc(C)cc2)cc1	D1 ag 73
Cc1nc2c(C(=O)NCCc3ccccc3Cl)c[nH]n2c(=O)c1Cl	none
COc1cc(C)c(CN2CCCCC2CO)cc1C (configuration not stated)	none
CC(CN1CCN(c2ccccc2)CC1)c1ccccc1 (configuration not stated)	D1 antag -59
CCc1ccccc1OCCCCN1CCCCC1	D1 antag -56
Cc1ccc(NC(=O)CS(=O)CC(=O)N2CCN(c3ccccc3)CC2)cc1 (configuration not stated)	TRHR enhancer 31
COc1cccc2c1OCC(CN1CCN(CCC(C)C)C(CCO)C1)=C2 (configuration not stated)	D1 antag -30
CCn1cc(C(=O)NCc2ccccc2Cl)c(=O)c2cc(S(=O)(=O)N3CCCCCC3)ccc21	D1 antag -62
C/C(=N\Nc1cccc(C(=O)O)c1)c1ccc(Cl)s1	D1 antag -59
O=[N+]([O-])c1cc(C(F)(F)F)cc([N+](=O)[O-])c1NCCNC(=S)Nc1ccc(Cl)c(Cl)c1	D1 antag -32
N#Cc1c(-c2ccccc2)[nH]c(=O)[nH]c1=O	D1 antag -35
CCCc1ccc(C(=O)NC(=O)c2ccccc2O)cc1	D1 antag -64
CCOCCCNC(=O)CCc1nnc2ccc(N3CCCCC3)nn12	D1 antag -31
COc1ccc(CNC(=O)COC(=O)c2ccc3ccccc3n2)cc1	none (no result: D1 antag, D1 ag, D1 PAM, TRHR enhancer, TRHR ag)
Cc1ccc(NC(=O)c2ccc3[nH]c(C)cc(=O)c3c2)cc1	none
O=C1CCc2cc(OCCCCc3nnnn3C3CCCCC3)ccc2N1	D1 antag -42.5!
CC1CCCC/C1=N\Nc1ccc(S(N)(=O)=O)cc1[N+](=O)[O-] (configuration not stated)	D1 antag -30
Cc1cc(C)c2c(n1)SCCN2C(=O)Nc1ccc(C(=O)Nc2cc(Cl)ccc2C)cc1	D1 antag -33

Source: PubChem BioAssay (National Center for Advancing Translational Sciences (NCATS))
